Experimental findings from PubChem BioAssay AID2314 (National Center for Advancing Translational Sciences (NCATS), 2010) are described below.

Hit rate of the full screen: of about 300,000 compounds, about 37,000 (12%) were called active. Only a selection was taken, and actives are over-represented in it overall. A number with no mark means an inactive call. Rule as the data show it: active = max response mostly above about 13% (no sharp cut-off); inactive = mostly below about 14%.

The assay is described as follows: Cycloheximide Counterscreen for Small Molecule Inhibitors of Shiga Toxin. Also: read at 38.3 µM for the half of the compounds with a filed dose; 0% is about no effect. To be noted: cell reporter, cycloheximide protein synthesis inhibition counterscreen; stronger effect = higher value. A general note: A counterscreen serves to expose hits that act by an unwanted route or on another target.
With `O=C(CN1C(=O)C2C3C=CC(C3)C2C1=O)Nc1nc(-c2ccccn2)cs1` (stereo not drawn), the max response was -1.06%. The same measure for `O=[N+]([O-])c1cc(C(F)(F)F)ccc1NN=C1CCCC1`: -3.4%; for `O=C(NNC(=O)c1cc2c(s1)CCCC2)c1ccccc1`: 60.8% (active). In the case of `C=C(C)C(=O)Nc1cccc(C2=NOC3(C2)C[C@H](C(N)=O)N(C(=O)C(c2ccccc2)c2ccccc2)C3)c1` (stereo partly drawn), the max response was -6.93%. With `Cc1cc(=O)[nH]c(S)c1C#N`, the max response is -1.97%. The same measure for `COc1cc(CNC2CCCCC2)c(Br)cc1OC1CCCC1`: -7.03%; for `C/C(=N\NC(=O)c1ccoc1C)c1ccccc1O`: 18.7% (active). With `COc1ccc(N2CCN(S(=O)(=O)c3ccc4c(c3)N(C(C)=O)CCO4)CC2)cc1`, the max response was 2.5%. The same measure for `O=C(OCC(=O)c1cccs1)C1=COCCO1`: 51.4% (active). The same measure for `CC(=O)N1C(=O)C2(Nc3ccccc3N2)c2ccccc21`: -2.2%; for `Oc1ccc(/C=N/Nc2nc(-c3ccccc3F)nc3ccccc23)c(O)c1`: 15.1% (active); for `COC(=O)c1ccc(/C=N\n2c(C)nnc2C)cc1`: -2.39%. The same measure for `CCc1ccccc1NC(=O)[C@@H]1CCC(=O)N1C1OC(=O)c2c1ccc(OC)c2OC` (stereo partly drawn): -2.07%.

Take `O=C(Nc1ccc(Cl)cc1)Nc1ccc(Oc2cccnc2)nc1`: the max response is 46.4% (active). To `O=C(Nc1nc(-c2ccncc2)cs1)C1COc2ccccc2O1` (stereo not drawn) belongs -3.21%. With `CCN(C(=O)C1CCCN(c2nc(-c3ccc(OC)cc3)no2)C1)c1ccc(OC)cc1` (stereo not drawn), the max response is -1.83%. To `CC(=O)NCC(=O)N1CCC(n2nccc2NC(=O)CCCc2ccccc2)CC1` belongs 26.3% (active). Regarding `COc1ccc(C(=O)c2c(C)c(CCC#N)n3ccccc23)c(OC)c1`, the max response was -1.97%.

`CCCC(=O)Nc1nc2ccc(NC(=O)c3c(F)c(F)c(OC)c(F)c3F)cc2s1`: the max response was -1.72%. The same measure for `N#Cc1ccc(/C=C2\CCn3c2nc2cc(C(=O)O)ccc2c3=O)cc1`: -2.31%; for `O=C(O)CC1=C(Nc2ccccc2)C(=O)N(c2ccccc2)C1c1ccc(Cl)cc1` (stereo not drawn): 38.1% (active).

`Cc1ccc(-c2nn(C(C)(C)C)c3ncnc(N)c23)cc1`: the max response was -0.92%. The same measure for `O=c1c2ccccc2nc2n1C(CSCc1cccc(C(F)(F)F)c1)CS2` (stereo not drawn): 1.18%. The same measure for `COc1ccc(NC(=O)CSc2nc3ccccc3c(=O)n2C)cc1`: -4.03%; for `Cc1ccc2c(c1)NCC(C(=O)NC1CCC(C)CC1)O2` (stereo not drawn): 41.1% (active); for `O=C(CCl)Nc1ccc(Sc2ccc(NC(=O)CCl)cc2)cc1`: 24.3% (active). Consider `COc1ccc(NC(=O)CNC(=O)Cn2ccc3ccccc3c2=O)c(OC)c1`, for which the max response was -1.76%. To `Cc1nc(COc2cccc(Cl)c2)sc1C(=O)/C=C/N(C)C` belongs 40.9% (active); to `CSCCC(Nc1nc2ccccc2s1)C(=O)O` (stereo not drawn), -2.31%. Take `O=C(CCc1ccccc1)Nc1cccc(-c2nnc(-c3ccco3)o2)c1`: the max response is 1.83%.

Consider `COc1ccc(N2CCC(N3CCN(C)C(CCO)C3)CC2)cc1` (stereo not drawn), for which the max response was -1.24%. Take `CC(C)C(O)C1CCN(Cc2nc(Cc3ccccc3Cl)no2)CC1` (stereo not drawn): the max response was -3.2%. Turning to `Cc1c(Cl)cccc1NC(=O)Nc1ccc(C(=O)N2CCCC2)cc1`, the max response is -1.9%. As for `CC(=O)NC(=S)Nc1ccc(NC(=O)c2cccnc2)cc1`, the max response was 1.22%. In the case of `COCCOC(=O)c1c(C)oc2cc(Br)c(OCC(N)=O)cc12`, the max response is -1.75%. The same measure for `CC(C)N1C(=S)SC(C)(C)C1n1oc(=O)n(-c2ccc(Cl)c(Cl)c2)c1=O` (stereo not drawn): -1.96%; for `CS(=O)(=O)N(CC(=O)Nc1ccc(F)cc1)C1CCCCC1`: -2.39%. The same measure for `CCOc1ccccc1NC(=S)N1CCN(c2cccc(C)c2C)CC1`: -1.77%; for `CN(C)c1ccc(/C=C2\NC(=S)N(Cc3ccccc3)C2=O)cc1`: 16.3% (active); for `Cn1cnnc1SCC(=O)NNC(=O)COc1ccc(Br)cc1`: -2.49%. In the case of `CCCCN=C1C([N+](=O)[O-])=CC=C2C1=NC1(CCCCC1)N2O`, the max response was 4.25%.

In the case of `O=C(Nc1cccc(-c2nnc(-c3ccccc3)o2)c1)C1CCCO1` (stereo not drawn), the max response was 37.3% (active). In the case of `Cc1c(-c2ccccc2)n[nH]c1C(=O)N=Nc1c(O)[nH]c2ccccc12`, the max response was 8.32%. The same measure for `COc1ccccc1OC(C)C(=O)Nc1ccc(S(=O)(=O)Nc2nccs2)cc1` (stereo not drawn): -6.41%; for `O=C(O)c1ccccc1CSc1nc2ccccc2s1`: 34% (active). To `CNC(=O)c1c(NC(NC(=O)c2ccco2)C(=O)c2ccc(Cl)cc2)sc2c1CCCC2` (stereo not drawn) belongs -2.69%; to `Cc1ccc(CNC(=O)CN2CCN(Cc3ccc(Cl)cc3)C2=O)cc1`, -4.69%; to `Cc1cc2occ(CC(=O)NNC(=O)c3ccccc3F)c2cc1C`, -1.94%. To `Cc1cc(=O)n2nc(N3CCCC(C(=O)NCc4cccc(Cl)c4)C3)sc2n1` (stereo not drawn) belongs -3.8%; to `Cc1nn2c(c1-c1ccccc1)N=C(c1ccco1)CC2c1ccccc1` (stereo not drawn), 20.9% (active). In the case of `COc1ccc(C(=O)NC2CC(C)(C)NC(C)(C)C2)cc1OC`, the max response is -1.7%. To `C#CCOCCOCCOCCNc1nc(N2CCN(C(=O)[C@H](CCC(=O)O)n3cc(C(N)CO)nn3)CC2)nc(N2CCN(C(=O)[C@H](CCCCN)n3cc(C(N)[C@H](C)CC)nn3)CC2)n1` (stereo partly drawn) belongs -1.6%; to `CC(C)c1ccc(C(=O)OC2CCOC2=O)cc1` (stereo not drawn), 6.8%; to `Cc1cccc(N2CCN(C(C)C(=O)N3CCc4ccccc43)CC2)c1C` (stereo not drawn), -5.33%. As to `Cc1cc(C)c(OCC(=O)N(Cc2cccs2)C2CCS(=O)(=O)C2)c(C)c1` (stereo not drawn), the max response is 8.48%. The same measure for `O=C(O)c1ccc(N/N=C/c2cn(-c3ccccc3)nc2-c2cccs2)cc1`: 14.7%. To `Cc1ccc([N+](=O)[O-])cc1S(=O)(=O)N1CCCN(C)CC1` belongs -0.621%; to `C=CCOc1cccc(C2NC(=O)c3ccccc3O2)c1` (stereo not drawn), 11.8%. To `Cc1cccc(C(=O)OC(C)CN2CCCC2)c1` (stereo not drawn) belongs 6.5%; to `C/C(CC(=O)NC(C)(C)C)=N\NC(=O)c1ccco1`, 40.4% (active).

`Cc1[nH]c2ccc(C(=O)N3CCN(C)CC3)cc2c1C`: the max response was 28% (active). The same measure for `O=C(Cc1ccccc1)N1CCN(S(=O)(=O)c2ccc([N+](=O)[O-])cc2)CC1`: -3.27%; for `O=C(CSCc1ccccc1)Nc1ccccc1`: 54.4% (active); for `COc1ccccc1N1CCN(C(=O)c2ccc(Cl)c(S(=O)(=O)N3CCCC3)c2)CC1`: 1.2%. The same measure for `Cc1noc(C)c1CCC(=O)O`: -2.43%. To `O=C(C1CCCN(S(=O)(=O)c2ccccc2)C1)N1CCN(c2ccc(F)cc2)CC1` (stereo not drawn) belongs 8%; to `c1ccc(CSc2nnc(-c3ccco3)c(-c3ccco3)n2)cc1`, 5.66%; to `CCOC(=O)C1=C(O)CSC1=Nc1cccc(Cl)c1`, -2.53%.

Consider `CCOC(=O)c1c(Cc2ccc(Cl)cc2)c[nH]c1C`, for which the max response is 26.8% (active). To `O=C(N/N=C/c1coc2ccccc2c1=O)c1cc2ccccc2o1` belongs 13.8%. For the molecule `Cc1ccc(NC(=O)C(=O)NCc2ccc(/C=N/NC(=O)c3c(C)nc4cc(C)ccn34)o2)cc1`, the max response is 6.74%. Take `Cc1cc2c(cc1S(=O)(=O)NCc1ccc(Cl)cc1)OCC(=O)N2`: the max response is 1.87%. To `Cc1nc(C(=O)Nc2ccc(Cl)cc2)sc1C1(C)CC(c2ccccc2)=NO1` (stereo not drawn) belongs 9.03%. To `CCN(/N=C/c1ccc(N(C)C)cc1)c1nc2ccccc2[nH]1` belongs 5.84%; to `O=C(CN1CCN(c2ccccn2)CC1)NCc1cccs1`, -3.83%. The same measure for `CCOC(=O)c1c(C)[nH]c2c1-c1ccccc1C(=O)C2=O`: 12.4%. Take `CCSc1nsc(NC(=O)Nc2ccccc2OC)n1`: the max response was 29.3% (active). The same measure for `Cn1cc(C(=O)c2ccc(Cl)cc2Cl)cc1C(=O)NN`: -5.78%. To `CCOC(=O)c1sc(NC(=O)CSc2nc3c(c(=O)n2-c2ccccc2)SCC3)c(C(=O)OCC)c1C` belongs -2.16%; to `COc1cc(/C=N/NC(=O)CCc2n[nH]c(=O)[nH]c2=O)ccc1O`, -0.284%. To `CC(C)(CNC(=O)c1ccc(Cl)c(S(=O)(=O)N2CCc3ccccc3C2)c1)N1CCOCC1` belongs -3.28%. Consider `CCOC(=O)C1CN(S(=O)(=O)c2ccc(F)cc2)C1`, for which the max response was 1.16%.

On to `O=C(c1ccc(Br)o1)N(c1ccccn1)C1CCCCC1`, for which the max response is 0.638%. For `O=C(C1CCC(=O)N(C2CC2)C1)N1CCN(c2ccc(Cl)cc2)CC1` (stereo not drawn), the max response is -2.23%. To `CCC(=O)c1ccc(OC(=O)/C=C/c2cc(OC)c(OC)c(OC)c2)cc1` belongs -6.8%. Turning to `O=C(NCc1ccc(Cl)cc1)C1CCN(S(=O)(=O)c2cccs2)CC1`, the max response is -3.46%. `CCO[C@@H]1OC(C(N)=O)=C[C@H](c2ccc(Br)cc2)[C@H]1CCCO`: the max response was -0.863%. The same measure for `S=C(Nc1ccc(Br)cc1Cl)NC1CCN(Cc2ccccc2)CC1`: -4.37%. The same measure for `CCn1c(SCc2cccc(C(=O)O)c2)nnc1-c1ccc(Cl)cc1`: -1.44%. To `COc1cccc(NC(=O)CN(C)C(=O)Cc2ccc(Cl)cc2Cl)c1` belongs -1.79%; to `CCOC(=O)c1c(C)[nH]c(C)c1S(=O)(=O)N(C)CC(=O)Nc1ccccc1C`, -6.33%. `Cc1ccccc1OCC(=O)Nc1nnc(S(=O)(=O)N2CCCC2)s1`: the max response was 1.8%.

With `O=C(C1CCCO1)N1CCN(S(=O)(=O)c2ccc(Br)cc2)CC1` (stereo not drawn), the max response is -1.38%.
